HepG2 tox = HepG2 cytotoxicity, counter-screen for TGF-b inhibitors. actives 0.76% (n = 410,000). AID 588856. Potency, µM (highest dose often 46.1 µM), for inactives: at the top dose activity change, negative = cytotoxicity, hits mostly cytotoxic. HepG2 CAGA-GFP viability, ATP luminescence, 18 h; further: potency means the concentration at half of the fitted maximal effect
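HepG2 CAGA-GFP cells (1000/well, DMEM with 1% FBS) received compound, then TGF-beta at 500 pg/mL final, and were incubated 18 hours at 37 degrees C. Viability was read by CellTiter-Glo luminescence. Media-only wells were set as complete cell-killing and DMSO as no toxicity.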
TGFb inhibitor = blocks TGF-b signaling; actives 1.2% (n = 410,000); HepG2 CAGA-GFP TGF-b/SMAD3 reporter, GFP fluorescence, 18 h; TGF-beta stimulated, 500 pg/mL final; AID 588855; Potency, µM (top dose mostly 46.1 µM), for inactives: at the highest dose activity, negative = inhibition, most hits filed as inhibitors; further: potency means the concentration at half of the fitted maximal effect; on the % scale 0 is the no-effect control and ±100 the full control effect; nearly all actives have a fitted effect of over 65% in size
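First, reporter cells (HEPG2 CAGA-GFP) rested 2 h at 37 degrees C. Next, compounds were pinned in and TGF-beta added to 500 pg/mL final. After 18 h, GFP was imaged per cell and summed per well.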
ASM inhibitor = human S-ASM enzyme inhibition; P17405; placental ASM, HMU-PC fluorogenic substrate, 60 min; Potency, µM (doses to about 57.5 µM), without a hit: top-dose activity change, negative = inhibition, usual class: inhibitors; actives 0.006% (n = 340,000); further: potency means the concentration at half of the fitted maximal effect
Target sequence (P17405 47-631 limits assumed): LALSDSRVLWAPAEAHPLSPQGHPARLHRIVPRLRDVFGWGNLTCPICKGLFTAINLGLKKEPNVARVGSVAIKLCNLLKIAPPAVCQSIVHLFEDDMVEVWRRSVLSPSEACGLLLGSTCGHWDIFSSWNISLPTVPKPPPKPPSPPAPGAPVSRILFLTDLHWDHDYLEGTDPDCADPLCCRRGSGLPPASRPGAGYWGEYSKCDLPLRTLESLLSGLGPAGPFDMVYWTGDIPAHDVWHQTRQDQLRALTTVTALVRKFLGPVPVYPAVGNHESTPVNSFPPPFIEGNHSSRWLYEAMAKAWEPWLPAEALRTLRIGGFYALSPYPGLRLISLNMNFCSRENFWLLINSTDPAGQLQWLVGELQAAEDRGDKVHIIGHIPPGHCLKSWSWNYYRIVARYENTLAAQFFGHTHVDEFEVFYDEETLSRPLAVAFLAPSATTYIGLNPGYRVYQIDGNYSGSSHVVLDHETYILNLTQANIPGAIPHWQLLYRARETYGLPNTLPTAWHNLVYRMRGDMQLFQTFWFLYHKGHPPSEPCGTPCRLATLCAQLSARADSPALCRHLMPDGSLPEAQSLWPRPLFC
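Human placenta-derived ASM enzyme was preincubated with compound for 10 minutes at room temperature, then given fluorogenic substrate HMU-PC0 (9 uM final) for 60 minutes at 37 °C; a pH 10 stop preceded fluorescence reading at Ex 386/Em 447 nm.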
DT40 TDP1 CPT = growth inhibition of DT40 Tdp1-/-;hTDP1 cells with camptothecin (screen for TDP1 inhibitors) | actives 12% (n = 420,000) | AID 686979 | Potency, µM (highest dose often 46.2 µM), for inactives: top-dose activity change, negative = growth inhibition, usual class: inhibitors | chicken DT40 Tdp1-/-;hTDP1 cells + 20 nM CPT, ATP luminescence, 48 h; further: potency means the concentration at half of the fitted maximal effect; on the % scale 0 is the no-effect control and ±100 the full control effect; nearly all actives have a fitted effect of over 55% in size
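Chicken DT40 Tdp1-/- cells stably complemented with human TDP1 were seeded at 400 cells/well in medium containing 20 nM camptothecin, exposed to pin-transferred compounds, and grown at 37 °C for at least 48 hr. Viability was read as ATP luminescence.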
IL1B secr inh = blocks inflammasome-driven IL-1 beta release; THP-1 LPS/ATP IL-1B secretion, AlphaLISA, 16 h; hits give low values; activity change, % at 57.5 µM; actives 4.7% (n = 360,000); in the data active means activity change below about -50%; inconclusive means mostly about -30% to -49%; further: on the % scale 0 is the no-effect control and ±100 the full control effect
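THP-1 cells pretreated 1 hr with compounds (up to 57.5 uM final), then stimulated with LPS (250 ng/mL final) plus ATP (1.25 mM final); secreted IL-1B measured by AlphaLISA after 16 hr, decreased signal indicating inhibition.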
DT40 TDP1 no CPT = qHTS for Inhibitors of human tyrosyl-DNA phosphodiesterase 1 (TDP1): qHTS in cells in absence of CPT; DT40 Tdp1-/- hTDP1 cells, no CPT, ATP luminescence, 48 h; Potency, µM (titrated, usually from 46.2 µM), without a hit: at the highest dose activity change, negative = growth inhibition, usual class: inhibitors; actives 15% (n = 420,000); further: potency means the concentration at half of the fitted maximal effect; on the % scale 0 is the no-effect control and ±100 the full control effect; nearly all actives have a fitted effect of over 55% in size
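Readout: luminescence from CellTiter-Glo after 30 min in the dark at RT. Cells: DT40 Tdp1-/- with stable hTDP1, 400/well. Exposure: compounds alone, ≥48 hr, 37 °C.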
Active calls of the source: *. Sampled rows, rich in hits. Any-hit rate of the full collection: about 19%. Unless noted, the call rests on the fitted dose curve; in most records, active means well fitted curve in the direction sought with a large enough effect; inconclusive means small, poorly fitted or top-dose-only effect, or another doubt; inactive means no such curve, though single readings can be large; an effect the other way counts as inactive or inconclusive.

Screening C=CCn1c(C)cc(-c2csc(NC(=O)C3CCN(c4ncnc5sc(C)c(C)c45)CC3)n2)c1C returned HepG2 tox -9%, TGFb inhibitor -7%, ASM inhibitor 0%, DT40 TDP1 CPT inconclusive, IL1B secr inh 0 and DT40 TDP1 no CPT 21µM*.
For COc1cc(Cl)c(C)cc1NC(=S)NN the results were HepG2 tox 8%, TGFb inhibitor -18%, ASM inhibitor 2%, DT40 TDP1 CPT inconclusive, IL1B secr inh 32 and DT40 TDP1 no CPT 18µM*.
CC(C)(C)c1nnc2sc(SCC(=O)N3CCCCC3)nn2c1=O was read as HepG2 tox 1%, TGFb inhibitor -18%, ASM inhibitor 0%, DT40 TDP1 CPT inconclusive, IL1B secr inh -92* and DT40 TDP1 no CPT inconclusive.
`Cc1cccc(Cn2c(=O)n(CCCC(=O)NCc3ccco3)c(=O)c3ccccc32)c1` gave HepG2 tox -26%, TGFb inhibitor -27%, ASM inhibitor -1%, DT40 TDP1 CPT 9.2µM*, IL1B secr inh inconclusive and DT40 TDP1 no CPT 21µM*.
`O=C(CCS(=O)(=O)c1ccccc1)Nc1nc2cc3c(cc2s1)OCCO3` gave HepG2 tox -87%, TGFb inhibitor 13µM*, ASM inhibitor -2%, DT40 TDP1 CPT inconclusive, IL1B secr inh inconclusive and DT40 TDP1 no CPT inconclusive.
Screening CC1CCN(C(=O)c2ccc(N3C(=O)C4CCC(C)CC4C3=O)cc2)CC1 (configuration not stated) returned HepG2 tox -5%, TGFb inhibitor -26%, ASM inhibitor -1%, DT40 TDP1 CPT 5% and DT40 TDP1 no CPT -20%.
CCOC(=O)N1CCN(S(=O)(=O)c2ccc(C(=O)Nc3nc4ccc(F)cc4s3)cc2)CC1 was read as HepG2 tox -34%, TGFb inhibitor inconclusive, ASM inhibitor 5%, DT40 TDP1 CPT 8.2µM*, IL1B secr inh -19 and DT40 TDP1 no CPT 6.5µM*.
For CC(=O)Nc1ccc(N(C(=O)CNC(=O)c2ccco2)C(C(=O)NC2CCCC2)c2ccco2)cc1 (configuration not stated) the results were HepG2 tox 2%, TGFb inhibitor -13%, ASM inhibitor 1%, DT40 TDP1 CPT 9%, IL1B secr inh 3 and DT40 TDP1 no CPT 2%.
`O=C(COc1ccc(Cl)cc1)NCCNC(=O)c1cnccn1` gave HepG2 tox -9%, TGFb inhibitor -30%, ASM inhibitor 3%, DT40 TDP1 CPT 14%, IL1B secr inh 6 and DT40 TDP1 no CPT 1%.
Screening Nc1c(C(=O)Nc2ccccc2)sc2nc(N3CCOCC3)c3c(c12)CCCC3 returned HepG2 tox 1%, TGFb inhibitor 2%, DT40 TDP1 CPT inconclusive, IL1B secr inh -18 and DT40 TDP1 no CPT 9.2µM*.
`CCCCNS(=O)(=O)CCNCCc1ccccc1` gave HepG2 tox -1%, TGFb inhibitor 3%, ASM inhibitor 3%, DT40 TDP1 CPT 35%, IL1B secr inh 36 and DT40 TDP1 no CPT -17%.
`O=C(c1ccc2ccccc2c1O)N1CCCCC1` gave HepG2 tox -14%, TGFb inhibitor 12%, DT40 TDP1 CPT inconclusive, IL1B secr inh 15 and DT40 TDP1 no CPT inconclusive.
O=C(Nc1ccccc1F)c1oc2ccccc2c1NC(=O)C12CC3CC(CC(C3)C1)C2 was read as HepG2 tox -32%, TGFb inhibitor 2%, DT40 TDP1 CPT -6% and DT40 TDP1 no CPT 4%.
COc1cc(C(=O)NCCC(=O)NC2CCC(C)CC2)cc(OC)c1OC (configuration not stated) was read as HepG2 tox 1%, TGFb inhibitor -7%, ASM inhibitor 6%, DT40 TDP1 CPT -9%, IL1B secr inh 15 and DT40 TDP1 no CPT 24%.

High-throughput results as filed in PubChem.
